According to PubChem BioAssay:

Tested on: Lefty1
Assay: Lefty1 binders on small-molecule microarrays, primary screen, biochemical, small-molecule microarray, 635/667 nm fluorescence (AID 1139)
Conditions: small-molecule microarray binding, fluorescence 635/667; higher = more signal

Compound	composite z-score
CS(=O)(=O)CCOC(=O)C1=CC(c2ccc(CO)cc2)=CC(C2CC2)N(Cc2sc3ccccc3c2Cl)C=C1C(=O)OCCS(C)(=O)=O (stereo not given)	0.851
CCCCNC(=O)c1ccc(C#CC(C)(C)C)c(OC(C)=O)c1	0.777
O=C1C2C=CC(C(O)c3ccco3)N(Nc3ccccc3F)C2C(=O)N1c1ccccc1 (stereo not given)	-0.531
COc1cc(NN2C(C(O)c3ccco3)C=CC3C(=O)N(C)C(=O)C32)cc(OC)c1OC (stereo not given)	0.0051
COC(=O)[C@@]1(Cc2ccc(F)cc2)[C@H]2c3cc(C(=O)N(C)C)n(CCc4ccc(OC)c(Br)c4)c3C[C@H]2CN1C(=O)c1ccccc1	-0.337
CC(C)[Si](C#CCCCC#N)(O[C@H](c1ccccc1)c1cn(Cc2ccccc2)nn1)C(C)C	0.809
COCCOC(=O)N1C(=O)[C@@]2(c3cc(C#CC4(O)CCCCCC4)ccc31)[C@H](C(=O)Nc1nc3ccccc3s1)[C@H]1C(=O)O[C@H](c3ccccc3)[C@H](c3ccccc3)N1[C@@H]2c1ccc(O)cc1	1.15

Tested on: wheat germ agglutinin (Triticum aestivum), Alexa647-labelled
Assay: wheat germ agglutinin binders on compound microarrays, profiling panel, artefact control for SMM control-protein annotation, biochemical, small-molecule microarray, 635/667 nm fluorescence (AID 1140);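 also: score merges 667 nm feature emission with signal to noise over triplicate slides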
Conditions: WGA-A647 binding, 635 nm fluorescence, higher = more signal

Compound	composite z-score
CCC#CCN(Cc1ccccc1Br)[C@H](/C=C/C1CC1)[C@@H](O)Cc1ccccc1	-0.366
CCCCN1CC=CC23O[C@@H]4/C=C\CCCOC(=O)C4[C@H]2C(=O)N(CCO)[C@@H]3C1=O (stereo not given in full)	-0.724
C=CCNC(=O)[C@@H]1[C@H]2C(=O)O[C@H](c3ccccc3)[C@H](c3ccccc3)N2[C@H](c2ccccc2OCCO)[C@@]12C(=O)N(C(=O)OCCOC)c1ccc(C#CC3(O)CCCCCC3)cc12	0.323
O=C(C1N=C(c2ccc(OCCCO)cc2)N(c2ccccc2)O1)N1CCCCC1 (stereo not given)	1.31
CN(C)CCCCCCNC(=O)[C@@H]1C[C@@H]2C(=O)N3CCC[C@H]3C(=O)N2[C@@H]1c1cccc(OCCO)c1	1.1
COC(=O)[C@@]1(Cc2ccccc2)[C@H]2c3cc(C(=O)N(C)C)n(Cc4ccc(C)o4)c3C[C@H]2CN1C(=O)c1ccccc1	1.26
O[C@@H](Cc1ccccc1)[C@@H](/C=C/C1CC1)N(CC#Cc1ccccc1)Cc1ccccc1Br	-1.11
COCC(=C=CC[C@H](O)c1ccc(OCCO)cc1)CCO	-0.335
NCCCCCNC(=O)[C@H]1C[C@H]2C(=O)N3CCC[C@H]3C(=O)N2[C@H]1c1cccc(OCCO)c1	1.29
CCCC[C@@H]1C[C@H]1[C@@H](NC(=O)c1cccs1)c1ccccc1C(F)(F)F	0.839
CCOC(=O)C[C@H]1[C@H](OC(=O)Cc2ccc3c(c2)OCO3)[C@@H](NC(=O)C2CCCCC2)c2cc(OCCCO)ccc2N1C(=O)c1ccccc1	0.0468
COc1cc(C(O)C2C=CC3C(=O)N(C)C(=O)C3N2Nc2ccccc2)cc(OC)c1OC (stereo not given)	1.14
COc1ccc([Si](C)(C)[C@@H]2[C@@H](CC(=O)N3Cc4ccccc4C[C@H]3CO)O[C@]3(C(=O)N(Cc4ccc(N5C(=O)c6cccc7cccc5c67)cc4)c4ccccc43)[C@H]2C)cc1	0.323
C=CCC(OC(C)=O)[C@@H]1[C@@H](N(Cc2ccc(-c3cccc(C(F)(F)F)c3)o2)C(=O)c2ccc(-c3ccccc3)cc2)c2cc(OCCCO)ccc2N1C(=O)Cc1ccc2ccccc2c1 (stereo not given in full)	-0.0916
C=CCNC(=O)[C@H]1[C@@H]2C(=O)O[C@@H](c3ccccc3)[C@@H](c3ccccc3)N2[C@@H](c2ccccc2OCCO)[C@]12C(=O)N(C(=O)OCCOC)c1ccc(C#CC3(O)CCCCCC3)cc12	0.763
COc1ccc([Si](C)(C)[C@@H]2[C@@H](CCO)O[C@]3(C(=O)N(Cc4cccc(NC(=O)[C@H](C)O)c4)c4ccccc43)[C@H]2C)cc1	0.743
CCCCC[C@H]1OC[C@@]23C=C(Br)[C@@H](CC12)[C@@]1(CO1)C3=O (stereo not given in full)	-0.407
C=CCN1Cc2ccccc2[C@@H]2OC(c3ccc(OCCCO)cc3)=N[C@]2(CC=C)C1=O	0.667
Cc1ccc(NN2C(C(O)c3c(F)cccc3Cl)C=CC3C(=O)N(C4CCCCC4)C(=O)C32)cc1 (stereo not given)	1.26
CCCCC(CC)C(O)C1C=CC2C(=O)N(c3ccccc3)C(=O)C2N1Nc1ccc(C#N)cc1 (stereo not given)	1.12
NC(=O)[C@H]1[C@@H]2C(=O)O[C@@H](c3ccccc3)[C@@H](c3ccccc3)N2[C@@H](c2ccc(OCCO)cc2)[C@]12C(=O)Nc1ccc(C#CCCO)cc12	0.9
CCC1=C2CN(Cc3ccccc3)[C@@H](C(=O)Cc3ccccc3)C2C=CCC1 (stereo not given in full)	0.557
[N-]=[N+]=Nc1ccccc1C[C@]1(C(=O)NCC(O)CO)COC(c2ccc(OCCCO)cc2)=N1 (stereo not given in full)	0.14
